In PubChem BioAssay (NCATS) one finds Potency data, which are given here for 40 compounds.

The structures appear in SMILES notation. Records with an inconclusive call do not appear. A call without a number means that no potency is given here. Active and inactive are the calls of the source. Calls come from the whole dose curve; as a rule, active = well fitted inhibition curve with a large enough effect; inconclusive = small, poorly fitted or top-dose-only effect; inactive = flat fitted curve, though single readings scatter.
Potency is the fitted concentration of half-maximal effect.

Sequence of Glutathione peroxidase 1 (Homo sapiens) (P07203 whole entry, looked up): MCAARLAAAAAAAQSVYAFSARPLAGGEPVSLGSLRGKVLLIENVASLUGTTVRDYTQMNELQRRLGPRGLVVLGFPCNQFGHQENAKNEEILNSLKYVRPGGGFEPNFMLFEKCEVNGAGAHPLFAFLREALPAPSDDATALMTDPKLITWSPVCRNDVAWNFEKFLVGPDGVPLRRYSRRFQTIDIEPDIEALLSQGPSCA

The target in the assay is Glutathione peroxidase 1 (Homo sapiens) (UniProt P07203). Description: Primary qHTS Assay for Inhibitors of Recombinant Selenoprotein Glutathione Peroxidase 1 (GPX1) (AID 1845191). Note: nearly all actives have a fitted effect of over 65% in size. To be noted: recombinant GPX1, GR-coupled NADPH fluorescence, 15 min; series mostly up to 48.8 µM. The text has this:
Assay Provider: Elias S.J. Arner MD PhD.
Department of Medical Biochemistry and Biophysics
Karolinska Institutet, Solna, Stockholm, Sweden
Selenoprotein glutathione peroxidases (GPX), like the ubiquitously expressed GPX1 and the ferroptosis modulator GPX4, enact their antioxidant activities by reducing hydroperoxides using glutathione. […] GPX1 and GPX4 inhibitors have thus shown promise as anti-cancer agents. Existing inhibitors are often promiscuous, or modulate GPX activity only indirectly, so novel direct inhibitors identified through screening against GPX1 and GPX4 could be valuable. Here, we developed optimized glutathione reductase (GR)-coupled GPX assays for the biochemical high-throughput screen (HTS) of almost 12,000 compounds with known mechanisms of action. Initial hits were triaged using a GR counter-screen, assessed for isoform specificity using a separate GPX2 assay, and were assessed for general selenocysteine-targeting activity using a thioredoxin reductase (TXNRD1) assay. With this suite of assays, we identified novel GPX1/GPX2- and GPX4-specific inhibitors and can here present a validated pipeline for future discovery research for selenoprotein-targeting agents.
SEQUENCE No. (e.g., 1, 2, 3, etc.); […] (e.g., Cells, Incubation, Reagent, etc.); VALUE; DESCRIPTION.
1; Reagent 1; 3 uL; GPx1 enzyme or no enzyme control in 1536-well, black, solid Greiner assay plate.
2; Compound; 25 nL; Kalypsis pin tool (Wako USA) equipped with a 1536-well pin head.
3; Incubation; 30 min; room temperature.
4; Reagent 2; 1 uL; 10 nM GPX1, 1 mM GSH, 0.5 mM CHP, 0.5 mM NADPH, 100 nM GR, 0.01% BSA substrate
5; Detection; Fluorescence; ViewLux microplate reader, excitation 340 nm and emission 450 nm.
6; Incubation; 15 min; room temperature.
7; Detection; Fluorescence; ViewLux microplate reader, excitation 340 nm and emission 450 nm.
NOTES (numbers refer to Sequence numbers above)
1. 3 uL of 16.66 nM GPX1 and 0.016% BSA in assay buffer (50 mM Tris-HCl, 2 mM EDTA (pH 7.5), 150 mM NaCl) was added to columns 3-48 of 1536-well assay plates using a BioRAPTR Flying Reagent Dispenser (Let's Go Robotics (LGR), Carlsbad, CA). A no-enzyme control (0.01% BSA in TES assay buffer) was added to columns 1-2.
2. 25 nL of test compounds and DMSO controls were added to each well with a pin tool (Kalypsys).
3. The assay plates were incubated for 30 minutes at room temperature.
4. 1 uL of master mix (500 nM glutathione reductase (GR), 5 mM reduced glutathione (GSH), 2.5 mM NADPH in assay buffer) was added. 1 uL of cumene hydroperoxide (CHP) ([2.5 mM] in 50% EtOH) was then added within 5 minutes to initiate the reaction. Final concentrations were: 10 nM GPX1, 1 mM GSH, 0.5 mM CHP, 0.5 mM NADPH, 100 nM GR, 0.01% BSA.
5. Initial fluorescence readout (t=0) at 340/450 nm was measured using a ViewLux multimodal detector (PerkinElmer, Waltham, MA).
7. Endpoint fluorescence readout (t=15) at 340/450 nm was measured 15 min after room temperature incubation.
Consider `C=C[C@H](/C=C\c1ccc(O)cc1)c1ccc(O)cc1`, for which the Potency entry was “inactive”.

For `Cc1noc(C)c1-c1cc(O)cc(C(O)c2ccccc2)c1` (stereo not given), the Potency result is “inactive”.

Turning to `Cn1cc(-c2cnn3c(N)c(Br)c([C@@H]4CCCNC4)nc23)cn1`, the Potency result was “inactive”.

Consider `CN(C)N(C)C(=O)[C@@]1(Cc2ccccc2)CCCN(C(=O)[C@@H](Cc2c[nH]c3ccccc23)NC(=O)C(C)(C)N)C1`, for which the Potency entry is “inactive”.

`CC(=O)O[C@H]1C[C@H](OC(C)=O)[C@]2(C)[C@H](CC[C@@]34O[C@@H]3C3=C(C)C(=O)O[C@@H]3C[C@H]42)C1(C)C`: the Potency result is “inactive”.

On to `CCCCc1cc2c(=O)c(C(=O)OC)c[nH]c2cc1OCc1ccccc1`, for which the Potency entry is “inactive”.

Take `O=C(NS(=O)(=O)c1ccc(Br)s1)c1ccc(Cl)cc1Cl`: the Potency entry is “inactive”.

For the compound `CC(C)(C)c1ccc(-c2nc3c(N4CCN(Cc5ccc6nccnc6c5)CC4)cccc3[nH]2)cc1`, the Potency result is “inactive”.

`O=C(Nc1ccccc1)N1CCN(c2nc(-c3ccccc3)ns2)CC1`: the Potency result was “inactive”.

For `CCCCOC(=O)C(=O)Nc1cccc(-c2nn[nH]n2)c1`, the Potency entry was “inactive”.

On to `CC(C)NC(=O)N1CC[C@H](N=C2Nc3cc(F)ccc3N(CC(F)F)c3ccc(Cl)cc32)C1`, for which the Potency result was “inactive”.

Take `CC(C)c1c(O)ccc2c1CC[C@H]1C(C)(C)CCC[C@]21C`: the Potency result was “inactive”.

`Nc1nc2c(c(N3CC[C@@H](N)C3)n1)CCCc1ccccc1-2`: the Potency entry was “inactive”.

Turning to `CCOc1ccc(N=C(C)Nc2ccc(OCC)cc2)cc1`, the Potency result was “inactive”.

Turning to `C/C(=C\CCC(C)C1=CCC2(C)OC3=C(CC12)C(=O)C(O)CC3)CO` (stereo not given), the Potency entry is “inactive”.

As to `CCNC(=O)N1CCCN(c2ccc(C(=O)NCCc3ccc(Cl)cc3Cl)cc2NC(=O)c2cccc(Cl)c2)CC1`, the Potency entry was “inactive”.

`Cc1csc(N(C(=O)CSc2ccc(-c3ccccc3)nn2)C2CC2)n1`: the Potency is 20.2 µM (active).

On to `COCc1c(Cl)ccc2c1CC[C@H]2c1ncc[nH]1`, for which the Potency result was “inactive”.

In the case of `CNCc1cc(-c2ccccc2F)n(S(=O)(=O)c2cccnc2)c1`, the Potency result was “inactive”.

Consider `CCCC(Nc1nc(-c2ccc(NC(=O)NCC)c(OC)c2)ncc1C)c1cccnc1` (stereo not given), for which the Potency result was “inactive”.

With `C=C1C(=O)O[C@@H]2C[C@]3(C)[C@@H](CCC(C)O)[C@@H]3C[C@H]12` (stereo not given in full), the Potency entry is “inactive”.

Turning to `CC(=O)O[C@@H]1CC[C@@]2(C)[C@H](CC[C@@H]3[C@@H]2C[C@H](OC(C)=O)[C@]2(C)[C@@H](C(C)=O)CC[C@@H]32)C1`, the Potency result is “inactive”.

For the compound `Cc1ccc(NC(=O)C(C)C)cc1C1CCN(Cc2ccc(Oc3ccc(F)c(F)c3)cc2)CC1`, the Potency result is “inactive”.

Turning to `C=C1C(=O)O[C@@H]2[C@H]1CC[C@H](C)C(CCC(=O)O)C2(C)O` (stereo not given in full), the Potency result was “inactive”.

As for `C/C=C/C=C/C=C/C(=O)O[C@@H]1C=C2COC(=O)[C@]2(O)[C@@]2(C)CCCC(C)(C)[C@H]12`, the Potency result was “inactive”.

Take `Cc1cccc(N2CCN(C(=O)c3cc(S(=O)(=O)N(C)C)ccc3N3CCCC3)CC2)c1C`: the Potency result was “inactive”.

On to `CN1CCN(CCCN2c3ccccc3Sc3ccccc32)CC1`, for which the Potency result was “inactive”.

Regarding `CC(C)=CCc1cc2c(cc1O)OC[C@H]1c3ccc(O)cc3O[C@@H]21`, the Potency entry is “inactive”.

For `CCOc1ccc(Cc2nc(-c3c(C)nc4ccccn34)cs2)cc1`, the Potency entry is “inactive”.

Take `CCC[C@H](N[C@H]1CCc2cc(F)cc(F)c2C1)C(=O)Nc1cn(C(C)(C)CNCC(C)(C)C)cn1`: the Potency result was “inactive”.

For the compound `CCOc1cc(C(C)(C)C)ccc1C1=NC(C)(c2ccc(Cl)cc2)C(C)(c2ccc(Cl)cc2)N1C(=O)N1CCN(CCCS(C)(=O)=O)CC1` (stereo not given), the Potency result was “inactive”.

On to `CCNc1nc(Nc2cc(F)c(C(=O)N3CCOCC3)cc2OC)ncc1C(F)(F)F`, for which the Potency result was “inactive”.

`CCCC(=O)C1(c2ccccc2)CCN(C(=O)[C@@H](Cc2ccc(OC)cc2)NC(=O)[C@@H](N)Cc2cncn2C)CC1`: the Potency entry is “inactive”.

`CCN(CC)C(=O)C(c1ccccc1)N1CCN(c2ccc(NC(=O)c3ccccc3-c3cccnc3)cc2F)CC1` (stereo not given): the Potency result was “inactive”.

For `C=C1C(OC2OC(CO)C(O)C(O)C2O)CC2C(C)(C)C(O)CCC2(C)C1CC/C(C)=C\COC(=O)CC(=O)O` (stereo not given), the Potency entry is “inactive”.

In the case of `CO/N=C(\C(=O)N[C@@H]1C(=O)N2C(C(=O)OCOC(=O)C(C)(C)C)=C(/C=C\c3scnc3C)CS[C@H]12)c1csc(N)n1`, the Potency was 4.53 µM (active).

As for `N#Cc1ccc(N2N=C3c4ccc(C(=O)O)cc4CC[C@@H]3[C@@H]2C2CCCC2)cc1Cl`, the Potency result is “inactive”.

`O=C(Nc1cccnn1)N1CCN(c2nccc(-c3ccc(F)c(F)c3)n2)CC1`: the Potency entry is “inactive”.

On to `CC(C)(C)c1ccc2c(c1)CC[C@H]2NC(=O)Nc1cccc2[nH]ncc12`, for which the Potency result is “inactive”.

Turning to `C=CC(=O)N1CCN(C(=O)CNc2cc(-c3ccccc3Cl)c(Cl)cc2OC)CC1`, the Potency result was “inactive”.
